Consider 40 compounds from PubChem BioAssay (NCATS).

The structures appear in SMILES notation. Inconclusive results are not listed. Where a call stands in place of a potency, no number is given. Calls of active or inactive are those of the source. Calls come from the whole dose curve; as a rule, active = well fitted cell-killing curve with a large enough effect; inconclusive = small, poorly fitted or top-dose-only effect; inactive = flat fitted curve, though single readings scatter. Bridge positions count the residues as written; N and C are the ends. Square brackets hold non-standard residues; d marks the D form. Side chains are listed from the residue outwards. Peptide text beside a SMILES is read from it. * marks the point of attachment. Phg(4-OMe) = COc1ccc([C@H](N)C(=O)O)cc1; d(aIle) = CC[C@H](C)[C@@H](N)C(=O)O; d(aThr) = C[C@@H](O)[C@@H](N)C(=O)O; NMeF = CN[C@@H](Cc1ccccc1)C(=O)O; Isobutyryl = CC(C)C(=O)*
Potency is the fitted concentration of half-maximal effect.

The nature of this experiment: A2780 Cisplatin Sensitive Ovarian Cancer Cell Toxicity qHTS against the NCATS CANVASS Library (AID 1347353). Note: nearly all actives have a fitted effect of over 60% in size. The conditions noted are these: A2780 ovarian cancer viability, ATPLite luminescence, 72 h; series mostly up to 46.1 µM. From the text:
Natural products and their derivatives continue to be wellsprings of nascent therapeutic potential. However, many laboratories have limited resources for biological evaluation, leaving their previously isolated or synthesized compounds largely or completely untested. To address this issue, the Canvass library of natural products was assembled (https://tripod.nih.gov/canvass), in collaboration with academic and industry researchers, for quantitative high-throughput screening (qHTS) across a diverse set of cell-based and biochemical assays. The pure (>85% purity by liquid chromatography/mass spectrometry [LC/MS]) Canvass library of 346 natural products were submitted by 45 academic laboratories and companies around the world. We collected pure natural products to circumvent deconvolution and structure elucidation due to time and resource limitations. The library was formatted into 1536-well plates and evaluated in 50 qHTS (in an 11-pnt concentration series) bioassays with broad scope of disease-relevant mechanisms. The resulting data set from 50 different assays was then systematically analyzed to identify overall trends and specific natural products with interesting biological activities. Reported herein are the results of each individual qHTS and their corresponding assay protocol. National Center for Advancing Translational Sciences (NCATS), Rockville, MD National Institute of Health (NIH), Bethesda, Maryland
Cancer Cell Toxicity protocol 1. In a 1536 well, white solid bottom tissue culture plates (Corning 7494), A2780 cisplatin sensitive ovarian cancer cells were dispensed in each well at a final concentration of 750 cells / well (5uL volume) using the Multidrop Combi (Thermo Fisher Scientific) dispenser. 2. The plates were incubated for 4 hours at 37 degrees C/5% CO2/95% Rh. 3. Compounds were pin transferred (~23nL volume) via Wako Pin-tool (Wako Automation, Richmond VA) equipped with a 1536 pin head. The assay plates were treated with compounds in an 11-pnt concentration series with a final concentration range of […] to 85uM. 4. Bortezomib was used as a single dose control (0.5mM column 4, rows 1 - 32) at a final concentration of 1.9uM and as a 16pnt titration (1mM; 1:2 dilution; 16-points; n = 2; column 3, rows 1 - 32) with final concentration range of 0.1nM - 3.8uM. 5. The assay plates were incubated for 72 hours at 37 degrees C/5% CO2/95% Rh. 6. 4uL ATPLite detection reagent was then added to the plates (columns 2 - 48, rows 1 - 32) and incubated at room temperature for additional 10 min. 7. Luminescence signal was acquired via the ViewLux plate reader (PerkinElmer) using a clear filter, 2 second exposure and 2x binning settings.
On to `Cc1cc(C)c(O)c(C(=O)CC2CC(=O)NC(=O)C2)c1`, for which the Potency was 4.69 µM (active).
To `Cc1cc(O)cc2c1C(=O)c1c(O)cc(O)cc1C2=O` belongs “inactive”; to `CC(C)C[C@@H]1c2c(O)c(C=O)c(O)c(C=O)c2O[C@]2(C)C=C[C@@H](C(C)C)C[C@H]12`, “inactive”.
On to `O=C1CCC(=O)N(O)CCCCCNC(=O)CCC(=O)N(O)CCCCCNC(=O)CCC(=O)N(O)CCCCCN1`, for which the Potency was 26.4 µM (active).
To `C/C(=C\[C@@H](C)CC/C=C/CC/C=C/C(=O)O)[C@H](O)[C@H](C)C(=O)CCCC1CC(=O)NC(=O)C1` belongs “inactive”.
To `C=C[C@@](C)(O)CC[C@@H]1[C@@]2(C)CCCC(C)(C)[C@@H]2CC[C@@]1(C)O` belongs “inactive”; to `COC1C(C)OC(OCC23C[C@@H]4[C@H](C)CC[C@H]4C4(C=O)CC2C=C(C(C)C)C34C(=O)O)[C@@H](O)[C@H]1O` (stereo not given in full), “inactive”; to `CC[C@@H]1C[C@@]2(CC)OC(=O)[C@@]3(CC)[C@H](CC)[C@@H]1[C@@H]23`, “inactive”.
To `CC(C)=CCCC(C)(O)[C@H]1CC=C(C)C(O)C1` (stereo not given in full) belongs “inactive”.
In the case of `O=C(OC[C@H]1O[C@@H](OC(=O)c2cc(O)c(O)c(O)c2)[C@H](OC(=O)c2cc(O)c(O)c(O)c2)[C@@H](OC(=O)c2cc(O)c(O)c(O)c2)[C@@H]1OC(=O)c1cc(O)c(O)c(O)c1)c1cc(O)c(O)c(O)c1`, the Potency is 8.33 µM (active).
As to `O=C1CC(c2ccc(O)cc2)Oc2cc(O)cc(O)c21` (stereo not given), the Potency result is “inactive”.
`CCCc1c2c([nH]c(=O)c1C)C(=O)c1[nH]c(=O)c(C)c(CCC)c1C2=O`: the Potency was 14.8 µM (active).
To `COc1cc(/C=C/C(=O)OC[C@@H](Cc2ccc(O)c(OC)c2)[C@@H](COC(=O)/C=C/c2ccc(O)c(OC)c2)Cc2ccc(O)c(OC)c2)ccc1O` belongs 9.35 µM (active); to `O=Cc1ccc2n1C[C@]1(OC2)O[C@H](CO)[C@@H](O)[C@@H]1O`, “inactive”.
To `COc1cc2c(c(O)c1O)C(=O)c1c(coc1C)C2=O` belongs 4.69 µM (active).
With `C/C(=C\[C@H](C)C(=O)C[C@H](O)CC1CC(=O)NC(=O)C1)[C@@H]1OC(=O)CCCC/C=C/[C@@H](O)C[C@@H]1C`, the Potency was 2.35 µM (active).
Take `C=C1C[C@]23C=CC(=O)[C@@](C)(CCCC(C)C(=O)N[C@@H](CO)C(=O)O)[C@@H]2C[C@@H]1CC3` (stereo not given in full): the Potency result is “inactive”.
To `CCC(C)=C1OC(=O)[C@H](C)[C@H](O)[C@H](Cc2cccnc2)NC(=O)C(NC(=O)c2ncccc2O)C(C)OC1=O` (stereo not given in full) belongs “inactive”; to `O=C1c2c(O)cc(O)cc2OC(c2ccc(O)cc2)C1O` (stereo not given), “inactive”; to `CC(C)=CCC[C@]1(C)[C@H]2CC(=O)[C@@]3(CO3)[C@@H]1C2`, “inactive”.
To `CO[C@@H]1[C@H](O)[C@@H](C)O[C@@H](OC[C@@H]2C(C)OC(=O)/C=C/[C@H](C)C(O[C@@H]3O[C@H](C)CC4(OC(=O)O[C@@H]4C)C3O)[C@@H](C)CC(C)C(=O)/C=C/[C@H]3OC23)[C@@H]1OC` (stereo not given in full) belongs 11.8 µM (active); to `C[C@@]12C[C@@H](C[C@@H]3C(=O)O[C@@H](c4ccoc4)[C@H](OC(=O)c4ccccc4)[C@@H]31)OC2=O`, “inactive”.
`CC1(C)CC[C@]2(CO)CC[C@]3(C)C(=CCC4[C@@]5(C)CC[C@H](O)C(C)(C)C5CC[C@]43C)C2C1` (stereo not given in full): the Potency result was “inactive”.
To `CC[C@H]1[C@H](C)[C@H](c2cc(OC)c(OC)cc2OC)[C@@H](C)[C@H](c2cc(OC)c(OC)cc2OC)[C@@]12C=C(OC)C(=O)C=C2OC` belongs 14.8 µM (active); to `C/C=C/c1cc2c(c(=O)o1)C(=O)[C@@H](O)[C@H](C)O2`, 2.35 µM (active); to `CC[C@H](C)[C@H]1NC(=O)[C@@H](NC(=O)C(C)C)[C@@H](C)OC(=O)[C@H](COC(=O)CNC(C)=O)NC(=O)[C@@H]([C@@H](C)O)NC(=O)[C@H](Cc2ccccc2)N(C)C(=O)[C@H](c2ccc(OC)cc2)NC1=O` (Isobutyryl-T[d(aIle)][Phg(4-OMe)][NMeF][d(aThr)]S([Gly-Ac]); ester 1-C), “inactive”.
To `C=CC(CCCCC)C1C(=O)NC(=O)C1C(=O)C1C(/C=C/C)C=CC2CC(C(=O)O)CC(C)C21` (stereo not given) belongs 7.43 µM (active).
Take `COc1cc2ccc(=O)oc2c(O)c1O[C@@H]1O[C@H](CO)[C@@H](O)[C@H](O)[C@H]1O`: the Potency result is “inactive”.
To `C/C=C1/C2=CCCN3C(=O)O[C@H]([C@H]1O)[C@H]23` belongs “inactive”; to `O=Cc1ccc2n1C[C@]1(C[C@H](O)[C@@H](CO)O1)OC2`, “inactive”; to `C/C=C/C(=O)C1(O)CC2CC(C(=O)O)CC(C)C2C1C1=C2C(=O)NC(=O)C2=C(CCCCC)C(C)O1` (stereo not given), 8.33 µM (active).
In the case of `C[C@]12CCC[C@](C)(C(=O)O)[C@@H]1CC[C@@]1(C)c3cocc3CC[C@H]21`, the Potency entry was “inactive”.
Regarding `C[C@@H]1CC[C@]2(C(=O)O)CC[C@]3(C)C(=C2[C@H]1C)CC[C@@H]1[C@@]2(C)CC[C@H](O)C(C)(C)[C@@H]2CC[C@]13C`, the Potency entry was “inactive”.
To `COc1cc([C@@H]2c3cc4c(cc3C[C@@]3(O[C@@H]5O[C@H](CO)[C@@H](O)[C@H](O)[C@H]5O)COC(=O)[C@H]23)OCO4)cc(OC)c1OC` belongs 0.0372 µM (active).
On to `C=C[C@]1(C)CC[C@@H]([C@H](C)C(=O)CC=C(C)C)O1`, for which the Potency entry is “inactive”.
With `CCC(=O)N[C@@H](C[C@H](C)C(Cl)(Cl)Cl)C(=O)N1C(=O)C=C(OC)[C@@H]1CC(C)C`, the Potency is 26.4 µM (active).
Consider `C/C=C1/CN2C3CC1C1C=CC(=O)N4c5ccccc5[C@@]3(C[C@@H]2C2=C[C@H]3C5CC6N(CC[C@@]67c6ccccc6N(C2=O)[C@@H]37)C/C5=C/C)[C@H]14` (stereo not given in full), for which the Potency is 11.8 µM (active).
To `CN1CC[C@@]23c4ccccc4N[C@@H]1[C@@]21CCN(C)[C@@H]3Nc2ccccc21` belongs “inactive”; to `C/C1=C/[C@@H](C)[C@H](O)C/C=C/CC/C=C/C(=O)O[C@@H]1[C@H](C)C(=O)CCCC1CC(=O)NC(=O)C1`, 10.5 µM (active); to `C/C(=C\[C@H](C)C(=O)/C=C/CC1CC(=O)NC(=O)C1)[C@@H]1OC(=O)CCCC/C=C/[C@H](O)[C@@H](O)[C@@H]1C`, 10.5 µM (active).
